Tb PFK block = blocks T. brucei phosphofructokinase; O15648; T. brucei PFK, ADP-Glo luminescence; Potency, µM (series often up to 57.5 µM), for inactives: at the highest dose activity, negative = inhibition, actives largely listed as inhibitors; hit rate 0.17% among 330,000; AID 485367;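 further: 0% = uninhibited 1x PFK enzyme wells and -100% = no-enzyme wells; nearly all actives have a fitted effect of over 60% in size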
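ADP-Glo luminescence quantified ADP after 45 min at room temperature, with 1.25 nM T. brucei PFK, 0.1 mM ATP and 0.5 mM fructose-6-phosphate in pH 8.0 TEA buffer. qHTS titrations up to 57 µM; curves classified by quality.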
Pin1 inh = human Pin1 inhibition; Q13526; Pin1 FP peptide displacement, HiFluor488, 10 min; Potency, µM (top dose mostly 115 µM), without a hit: at the highest dose activity, negative = inhibition, most hits filed as inhibitors; hit rate 0.009% among 390,000; AID 504891; active means well fitted inhibition curve with a large enough effect in the polarisation, with a control signal flat, not every such curve was filed as active; inconclusive means small, poorly fitted or top-dose-only effect, or effect the other way, or a change in a side signal; inactive means no such curve, though single readings can be large or run the other way; the % refers to the polarisation; further: on the % scale 0 is the no-effect control and ±100 the full control effect
Target sequence (Q13526 whole entry, looked up): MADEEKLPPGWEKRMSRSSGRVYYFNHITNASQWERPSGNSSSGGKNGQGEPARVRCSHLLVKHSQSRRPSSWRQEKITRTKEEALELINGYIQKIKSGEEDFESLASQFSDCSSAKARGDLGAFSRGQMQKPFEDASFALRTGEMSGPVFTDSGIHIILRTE
PLK1 PBD block = inhibitors of human PLK1 polo-box domain binding | hit rate 2.8% among 360,000 | Plk1 PBD binding of FITC phosphopeptide, fluorescence polarization | Potency, µM, for the others: max response, negative = inhibition, hits mostly inhibitors | AID 720504; further: series mostly up to about 57 µM; on the % scale 0 is the no-effect control and ±100 the full control effect; nearly all actives have a fitted effect of over 65% in size
Target sequence (P53350 whole entry, looked up, the tested form may be a part): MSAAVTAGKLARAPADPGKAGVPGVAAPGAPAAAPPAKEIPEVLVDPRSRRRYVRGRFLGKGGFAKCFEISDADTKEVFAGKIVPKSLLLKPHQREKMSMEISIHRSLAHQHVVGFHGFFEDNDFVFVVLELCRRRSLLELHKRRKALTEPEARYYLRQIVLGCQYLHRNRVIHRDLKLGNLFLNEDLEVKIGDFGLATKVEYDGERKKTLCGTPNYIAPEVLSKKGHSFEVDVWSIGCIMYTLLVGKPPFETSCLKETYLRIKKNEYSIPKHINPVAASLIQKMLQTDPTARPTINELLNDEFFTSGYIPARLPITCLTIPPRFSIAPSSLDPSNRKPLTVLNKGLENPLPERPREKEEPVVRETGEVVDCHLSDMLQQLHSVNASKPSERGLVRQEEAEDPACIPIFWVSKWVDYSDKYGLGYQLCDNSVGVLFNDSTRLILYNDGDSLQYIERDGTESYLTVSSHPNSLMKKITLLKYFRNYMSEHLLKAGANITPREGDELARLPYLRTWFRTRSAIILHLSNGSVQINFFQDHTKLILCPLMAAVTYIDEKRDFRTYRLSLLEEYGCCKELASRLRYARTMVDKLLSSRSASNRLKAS
ASM inhibitor = blocks human secretory acid sphingomyelinase; P17405; Potency, µM (highest dose often 57.5 µM), inactives show top-dose activity change, negative = inhibition, usual class: inhibitors; AID 504937; placental ASM, HMU-PC fluorogenic substrate, 60 min; hit rate 0.006% among 340,000
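Fluorescence read-out (Ex 386 nm, Em 447 nm) after stopping the reaction at pH 10. Enzyme: ASM from human placenta; substrate HMU-PC0, 9 uM final; 60 min, 37 °C. Compound preincubation 10 min, ambient temperature.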
TDP1 inh = inhibitors of human tyrosyl-DNA phosphodiesterase TDP1. Potency, µM (titrated, usually from 130 µM), for the others: top-dose activity change, negative = inhibition, most hits filed as inhibitors. recombinant TDP1, AlphaScreen DNA substrate cleavage. Q9NUW8. AID 485290. hit rate 0.28% among 350,000; further: on the % scale 0 is the no-effect control and ±100 the full control effect; nearly all actives have a fitted effect of over 40% in size
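Recombinant E. coli-expressed Tdp1 (1 nM) preincubated with compound 15 min at RT, then 5'-biotin/3'-phosphotyrosine-FITC DNA substrate (15 nM) added for 5 min. AlphaScreen beads (10 ug/ml) added, 10 min RT; tyrosine-FITC cleavage read as signal loss.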
VDR inh = inhibitors of human vitamin D receptor | AID 504847 | Potency, µM, for inactives: max response, negative = inhibition, most hits filed as inhibitors | VDR-SRC2-3 peptide fluorescence polarization, 2 h | P11473 | hit rate 0.93% among 400,000; further: on the % scale 0 is the no-effect control and ±100 the full control effect
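Signal is fluorescence polarization, reporting how far test compounds block the interaction of VDR with the SRC2-3 coregulator peptide after a 2 h room-temperature incubation.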
TbPYK confirm = confirmation of Trypanosoma brucei pyruvate kinase inhibitors. shares compounds with PLK1 PBD block. recombinant TbPYK, Kinase-Glo ATP luminescence. Potency, µM (titrated, usually from 76.9 µM), for the others: top-dose activity change, negative = inhibition, actives largely listed as inhibitors. hit rate 67% among 890. AID 720569; further: on the % scale 0 is the no-effect control and ±100 the full control effect; nearly all actives have a fitted effect of over 70% in size
TbPYK orthogonal = inhibits T. brucei pyruvate kinase in orthogonal ADP-Glo assay. AID 720584. shares compounds with PLK1 PBD block. hit rate 62% among 890. recombinant TbPYK, ADP-Glo luminescence, 60 min. Potency, µM (series often up to 76.9 µM), for the others: at the top dose activity change, negative = inhibition, usual class: inhibitors; further: on the % scale 0 is the no-effect control and ±100 the full control effect; nearly all actives have a fitted effect of over 75% in size
* = called active by the depositor; i = inactive; ? = inconclusive; nt = no result shown; [ ] = remark or other dose. A selection: hits, their analogues and other compounds. The true share with any hit is near 3.1%. Unless noted, the call rests on the fitted dose curve; in most records, active means well fitted curve in the direction sought with a large enough effect; inconclusive means small, poorly fitted or top-dose-only effect, or another doubt; inactive means no such curve, though single readings can be large; an effect the other way counts as inactive or inconclusive. Potency means the concentration at half of the fitted maximal effect.

SMILES	Tb PFK block	Pin1 inh	PLK1 PBD block	ASM inhibitor	TDP1 inh	VDR inh	TbPYK confirm	TbPYK orthogonal
O=C(/C=C/c1ccccc1Cl)Nc1nc(-c2cccs2)ns1	nt	28%	nt	nt	2%	7%	nt	nt
COc1ccc(CCN2C(=O)C=CC2=O)cc1OC	nt	-2%	6.7µM*	5%	nt	?	4.5µM*	5.6µM*
O=C1C(=Cc2ccccc2Cl)CCc2ccccc21	nt	nt	-18%	nt	nt	nt	25µM*	9%
O=C(N/N=C/c1ccc(N2CCCCC2)o1)c1ccccc1	-15%	?	?	0%	1%	22µM*	32µM*	32µM*
O=S(=O)(O)c1cc(O)c(N=Nc2ccc(O)cc2O)c2ccccc12	nt	nt	?	-8%	nt	52%	11µM*	?
Cc1c([N+](=O)[O-])cc(N2C(=O)C=CC2=O)cc1[N+](=O)[O-]	nt	nt	2.7µM*	-2%	nt	-7%	4µM*	7.9µM*
Nc1c(C(=O)N2CCOCC2)sc2nc(N3CCOCC3)c3c(c12)CCCC3	2%	-1%	27µM*	i	5%	71µM*	7.9µM*	14µM*
Cc1ccc(C2=NN(CC(=O)NCCCN(CC(C)C)CC(C)C)C(=O)CC2)cc1	nt	-5%	nt	nt	8%	-5%	nt	nt
COc1ccc(/C=N/NC(=O)c2ccccc2OCc2ccccc2)c(OC)c1	-4%	11%	-10%	-1%	2%	3%	nt	nt
CN(C)c1oc(-c2ccccc2[N+](=O)[O-])nc1C#N	-1%	-10%	27µM*	8%	-13%	32µM*	1.8µM*	4.5µM*
O=C(Nc1ccccc1)C1CCN(c2nc(-c3ccc(Br)cc3)cs2)CC1	nt	32%	nt	nt	nt	nt	nt	nt
CCc1nc2ccc(C(=O)O)cc2nc1CC	-3%	1%	-13%	1%	-2%	-27%	nt	nt
COC(=O)c1ccc2c(=O)n(Cc3ccc(C(=O)NCCCN4CCC(C)CC4)cc3)c(=S)[nH]c2c1	7%	11%	-11%	10%	2%	0%	18µM*	16µM*
O=C(Nc1cc(C(F)(F)F)ccc1Cl)c1cc(S(=O)(=O)NCc2ccccc2)ccc1F	nt	4%	nt	nt	-3%	-3%	nt	nt
COC(=O)c1ccc2c(=O)n(CCCCCC(=O)N3CCN(c4cc(Cl)ccc4C)CC3)c(=O)[nH]c2c1	nt	1%	nt	nt	2%	0%	nt	nt
COc1ccccc1CNC(=O)CCCn1c(=O)c2ccccc2n(Cc2ccccc2C#N)c1=O	nt	-6%	nt	nt	2%	13%	nt	nt
O=C(Nc1ccc(C(=O)N2CCCC2)cc1)c1ccccc1	nt	1%	-6%	6%	nt	7%	28µM*	8%
CCc1cc2c(s1)c1cnn(Cc3ccccc3F)c(=O)c1n2C	nt	0%	nt	nt	-1%	nt	nt	nt
CN1CCN(c2ncc3nc(-c4cccc(C#N)c4)c(=O)n(Cc4ccc(F)cc4)c3n2)CC1	nt	nt	nt	nt	nt	-2%	nt	nt
CCOC(=O)OCC1OC(C#Cc2ccccc2)C=CC1Oc1cccc(N(C)C)c1 (stereo not drawn)	nt	nt	nt	nt	9%[21 µM]	nt	nt	nt
CC1=C/C(=C(\c2cc(C)c(O)c(Br)c2)c2ccccc2S(=O)(=O)O)C=C(Br)C1=O	?	?	-14%	1%	15%	132%	13µM*	13%
O=c1c2ccccc2nc(-c2ccccc2O)n1Cc1ccccc1	nt	-7%	nt	nt	-1%	nt	nt	nt
C=CCn1c(C)csc1=Nc1ccc(C(C)=O)cc1	-6%	-2%	-14%	37%	5%	-6%	nt	nt
O=S(=O)(c1ccc2nc(-c3ccco3)c(-c3ccco3)nc2c1)N1CCOCC1	-4%	?	?	107%	1%	-23%	20µM*	25µM*
CCCCN(C)CCNC(=O)c1ccc(Cn2c(=S)[nH]c3ccc(Br)cc3c2=O)cc1	-7%	-1%	?	-2%	11%	15%	20µM*	13µM*
SMILES	Tb PFK block	Pin1 inh	PLK1 PBD block	ASM inhibitor	TDP1 inh	VDR inh	TbPYK confirm	TbPYK orthogonal
Cc1ccc(CNC(=O)C2CCN(S(=O)(=O)c3cccs3)CC2)o1	-3%	0%	-16%	1%	4%[56.1 µM]	?	?	?
O=C(O)c1ccc2nc3c(nc2c1)-c1ccccc1C3=O	0%	0%	30µM*	-3%	-2%	?	20µM*	?
COc1ccc(C(=O)NCC(=O)OCC(=O)N2CCc3ccccc32)cc1	2%	2%	-9%	2%	-3%	-15%	nt	nt
CC1=C(C(N)=O)C(c2ccccc2[N+](=O)[O-])n2ncnc2N1 (stereo not drawn)	-6%	-2%	8.4µM*	3%	nt	25µM*	25µM*	?
Cc1ccc(N=c2ssnc2Cl)cc1	-16%	-1%	1.7µM*	-1%	7%	28µM*	6.3µM*	8.9µM*
CC(C)Sc1nc(N2CCOCC2)c2c(c1C#N)CC(C)(C)N(C)C2	0%	-11%	2.7µM*	10%	8%	?	-11%	-6%
CCOC(=O)c1nnc2cc(-c3ccccc3)nn2c1C	0%	?	-8%	-5%	4%	14%	nt	nt
COc1cc(/C=C2\C(=O)ON=C2c2ccccc2)cc(OC)c1OC	-5%	1%	7.5µM*	-1%	-1%	28µM*	?	?
COc1ccc(N2CC(C(=O)N/N=C/c3ccc(C)cc3)CC2=O)cc1 (stereo not drawn)	0%	1%	-9%	0%	-4%	-16%	nt	nt
C=CCN1C(=O)/C(=c2\sc3nc(=O)c(Cc4ccc(OC)c(OC)c4)nn3c2=O)c2ccccc21	-1%	nt	11µM*	-1%	8%	40µM*	?	35µM*
CCC(C)n1c(SCc2ccc(F)cc2Cl)nc2ccsc2c1=O (stereo not drawn)	nt	5%	nt	nt	2%	4%	nt	nt
CC1CC=CC2C1C(=O)N(Cc1ccccc1)C2c1ccc(Br)cc1F (stereo not drawn)	nt	0%	nt	nt	-3%	-26%	nt	nt
COc1ccc(N2C(=O)CC(Sc3n[nH]c(-c4cccc(C)c4)n3)C2=O)cc1 (stereo not drawn)	-6%	-2%	?	-1%	11%	12%	nt	nt
CCCc1cc(=O)oc2cc(C)cc(OC(=O)c3ccco3)c12	-8%	30%	-8%	5%	9%	-6%	6%	-11%
COc1ccc2o/c(=N\O)c(C(=O)Nc3ccccc3OC)cc2c1	?	9%	0%	0%	7%	-11%	nt	nt
O=C1C(=Cc2ccc(F)cc2)CCc2ccccc21	nt	nt	-15%	nt	nt	nt	28µM*	10%

Screens from PubChem BioAssay.
